Inconclusive results are not listed. Where a call stands in place of a potency, no number is given. Activity calls are given as the source filed them. Calls come from the whole dose curve.

A short description of the test: qHTS assay for small molecules that induce genotoxicity in human embryonic kidney cells expressing luciferase-tagged ATAD5 - cell viability (AID 651634). Note: nearly all actives have a fitted effect of over 25% in size. To be noted: HEK293T ATAD5-luc cells viability, CellTiter-Fluor, 15.5 h; series mostly up to 83.3 µM. From the text:
National Center for Advancing Translational Sciences [NCATS]
NIH Chemical Genomics Center [NCGC]
U.S. Environmental Protection Agency [EPA]
National Institutes of Environmental Health Sciences [NIEHS]
National Toxicology Program [NTP]
U.S. Food and Drug Administration [FDA]
Enhanced Level of Genome Instability Gene 1 (ELG1; human ATAD5) protein levels increase in response to various types of DNA damage. Using a luciferase reporter-gene tagged with ElG1, a cell-based assay [developed by Kyungjae Myung, NHGRI, NIH] was used to measure the induction of ATAD5 in human embryonic kidney cells (HEK293T). So, increase in luciferase activity can be used to identify the compounds that cause genetic stress. In addition to genotoxicity, these cells were also used to test for cytotoxicity by measuring the protease activity within live cells.
Tox21 Assay Protocol Summary:
For cytotoxicity screening, 2,000 cells in 5 uL/well were dispensed into white, solid-bottom 1536-well plates using a Multidrop Combi (Thermo Scientific) dispenser. Following transfer of 23 nL compound or DMSO vehicle by a pin tool, the plates were incubated 15.5 hr at 37C and 5% CO2. 1 ul CellTiter-Fluor reagent (Promega, Madison, WI) was then added to each plate and following 30 min incubation at 37C, fluorescence intensity was quantified on a ViewLux CCD-based plate reader.
(In qHTS, concentration-response curves come from the screen itself.)
As to `C=C[C@H]1CN2CC[C@H]1C[C@@H]2[C@@H](O)c1ccnc2ccc(OC)cc12`, the Potency entry is “inactive”.

In the case of `CC1=CC(C)(C)Nc2ccccc21`, the Potency result was “inactive”.

For the compound `Cc1ccc(S(=O)(=O)O)cc1C`, the Potency entry is “inactive”.

As to `C=CN1CCCC1=O`, the Potency result was “inactive”.

Take `CCCCCC=O`: the Potency entry is “inactive”.

Turning to `C[N+](C)(C)CCO`, the Potency entry was “inactive”.

For the compound `CC(=O)OC(C)C`, the Potency result is “inactive”.

In the case of `O=S1(=O)CCCO1`, the Potency result was “inactive”.

`Nc1cc([N+](=O)[O-])ccc1C(=O)O`: the Potency result was “inactive”.

For `[Na+]`, the Potency result was “inactive”.

`CC(=O)[C@H]1CC[C@H]2[C@@H]3CC=C4C[C@@H](O)CC[C@]4(C)[C@H]3CC[C@]12C`: the Potency result was “inactive”.

`NCCOCCO`: the Potency entry is “inactive”.

For `COC(=O)C(C)Oc1ccc(Oc2ncc(C(F)(F)F)cc2Cl)cc1` (stereo not given), the Potency result was “inactive”.

For `ClC/C=C/CCl`, the Potency result was “inactive”.

For `c1ccc2c(c1)ccc1cc3c(ccc4ccccc43)cc12`, the Potency result was “inactive”.

For the compound `CCc1cccc2c3c([nH]c12)C(CC)(CC(=O)O)OCC3` (stereo not given), the Potency result was “inactive”.

As for `CC(=O)[C@@]1(O)CC[C@H]2[C@@H]3C[C@H](C)C4=CC(=O)C=C[C@]4(C)[C@@]3(F)[C@@H](O)C[C@@]21C`, the Potency entry was “inactive”.

In the case of `CC1(C)O[C@@H]2C[C@H]3[C@@H]4C[C@H](F)C5=CC(=O)C=C[C@]5(C)[C@@]4(F)[C@@H](O)C[C@]3(C)[C@]2(C(=O)CO)O1`, the Potency entry is “inactive”.

In the case of `COc1ccc2nc(N)sc2c1`, the Potency entry was “inactive”.

With `CN(C)/N=N/c1nc[nH]c1C(N)=O`, the Potency result is “inactive”.

Take `CC(C)(C)c1cccc(C(C)(C)C)c1O`: the Potency result was “inactive”.

`OC[C@@H](O)[C@@H](O[C@@H]1O[C@H](CO)[C@H](O)[C@H](O)[C@H]1O)[C@H](O)[C@@H](O)CO`: the Potency entry was “inactive”.

For `CCCCCCOCCOCCO`, the Potency result is “inactive”.

Turning to `Cc1ccc(C(C)(C)C)c(O)c1`, the Potency entry was “inactive”.

In the case of `Oc1ccc(C(c2ccc(O)cc2)C(Cl)(Cl)Cl)cc1`, the Potency result was “inactive”.

For `NCCS(=O)(=O)O`, the Potency entry is “inactive”.

With `C=C[C@H]1CN2CC[C@H]1C[C@H]2[C@H](O)c1ccnc2ccc(OC)cc12`, the Potency entry is “inactive”.

For `CCCN1C=CN(C)C1`, the Potency entry was “inactive”.

As for `CCCOCCO`, the Potency result is “inactive”.

With `C[C@]12C=CC(=O)C=C1CC[C@H]1[C@@H]3C[C@@H](O)[C@](O)(C(=O)CO)[C@@]3(C)C[C@H](O)[C@@]12F`, the Potency entry was “inactive”.

On to `c1ccc2cc3ccccc3cc2c1`, for which the Potency entry was “inactive”.

Take `Cc1ccc(N)c([N+](=O)[O-])c1`: the Potency entry was “inactive”.

As to `CN1CCOCC1`, the Potency result was “inactive”.

For the compound `CCCCCCCC/C=C\CCCCCCCC(=O)O`, the Potency result is “inactive”.

On to `CCCCCCCCCCC(CO)CCCCCCCC` (stereo not given), for which the Potency entry is “inactive”.

Take `Nc1cc(Cl)c(N)c(Cl)c1`: the Potency result is “inactive”.

Regarding `CCC/C=C/C=O`, the Potency entry was “inactive”.

As to `C=CCNCC=C`, the Potency entry is “inactive”.

Take `CCO[Si](CCCNC(N)=O)(OCC)OCC`: the Potency entry is “inactive”.

For `Cc1ccc([N+](=O)[O-])c(C)c1`, the Potency result is “inactive”.

These data come from PubChem BioAssay (Tox21).
